Results filed as inconclusive are left out. Active and inactive are the calls of the source. How the source made its calls: active means hit-call score of the fitted dose curve at least 0.9, where 1 is the maximum; inconclusive means response in the unintended direction; inactive means score below 0.9.

By AC50 is commonly meant the concentration giving half of the maximal activity seen.

The target of assay [1] is human Matrix Metalloproteinase-3 (MMP3), MMP3 (gene 4314) (UniProt P08254). Put plainly: NVS_ENZ_hMMP3: NovaScreen (NVS) Enzymatic Assay for human Matrix Metalloproteinase-3 (MMP3) (AID 2283185). In outline:
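Fluorescent substrate turnover by recombinant MMP3 read after 1 h, signal loss scored against DMSO. Compounds first run in duplicate at 25 uM single dose, then actives confirmed by concentration series.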

The target in assay [2] is human Matrix Metalloproteinase-9 (MMP9), MMP9 (gene 4318) (UniProt P14780). Put plainly: NVS_ENZ_hMMP9: NovaScreen (NVS) Enzymatic Assay for human Matrix Metalloproteinase-9 (MMP9) (AID 2283190).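 Further: cell-free recombinant MMP9 protease activity read by fluorescent substrate signal; active means inhibition seen as loss of fluorescence signal versus DMSO.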 In outline: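 Cell-free recombinant MMP9 enzyme activity measured by fluorescence intensity 1 h after dosing. Primary screen in duplicate at 25 uM, actives followed in concentration series; loss of signal relative to DMSO.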
Chain of human Matrix Metalloproteinase-9 (MMP9), MMP9 (gene 4318) (P14780 whole entry, looked up): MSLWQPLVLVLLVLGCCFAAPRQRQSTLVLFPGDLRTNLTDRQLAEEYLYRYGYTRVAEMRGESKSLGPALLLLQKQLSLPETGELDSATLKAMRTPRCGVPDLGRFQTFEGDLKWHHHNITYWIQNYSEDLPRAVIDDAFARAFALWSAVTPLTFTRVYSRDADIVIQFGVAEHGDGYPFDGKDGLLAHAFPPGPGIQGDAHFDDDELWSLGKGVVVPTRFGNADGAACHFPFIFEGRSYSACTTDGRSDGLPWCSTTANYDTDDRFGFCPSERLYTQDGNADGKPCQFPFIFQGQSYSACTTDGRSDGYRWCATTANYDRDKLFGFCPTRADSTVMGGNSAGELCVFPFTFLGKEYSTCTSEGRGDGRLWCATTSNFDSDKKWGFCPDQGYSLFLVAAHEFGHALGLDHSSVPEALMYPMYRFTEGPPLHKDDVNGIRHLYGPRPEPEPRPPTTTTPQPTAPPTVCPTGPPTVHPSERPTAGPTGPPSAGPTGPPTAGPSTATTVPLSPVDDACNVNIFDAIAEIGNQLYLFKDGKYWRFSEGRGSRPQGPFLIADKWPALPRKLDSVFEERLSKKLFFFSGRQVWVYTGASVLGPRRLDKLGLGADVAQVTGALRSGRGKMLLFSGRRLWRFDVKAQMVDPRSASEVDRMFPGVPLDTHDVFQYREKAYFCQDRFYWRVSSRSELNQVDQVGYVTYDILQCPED

For assay [3], the target named is human Phosphodiesterase 5 (PDE5), PDE5A (gene 8654) (UniProt O76074). Kind of assay: NVS_ENZ_hPDE5: NovaScreen (NVS) Enzymatic Assay for human Phosphodiesterase 5 (PDE5) (AID 2283194). In outline:
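Screening began in duplicate at 25 uM, with actives taken into concentration-response. Enzyme activity of recombinant PDE5 toward its substrate was measured at 1 h by fluorescence mobility-shift detection, relative to DMSO controls.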

Assay [4] has as its target human p21 Activated Kinase 4 (PAK4), PAK4 (gene 10298) (UniProt O96013). Kind of assay: NVS_ENZ_hPAK4: NovaScreen (NVS) Enzymatic Assay for human p21 Activated Kinase 4 (PAK4) (AID 2283189). In outline: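 Extracted PAK4 enzyme activity read by fluorescence with mobility-shift separation 1 h after chemical addition. Duplicate single-concentration screen at 25 uM, DMSO as negative control.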

For assay [5], the target named is human NIMA (Never In Mitosis Gene A)-Related Kinase 2 (NEK2), NEK2 (gene 4751) (UniProt P51955). Put plainly: NVS_ENZ_hNEK2: NovaScreen (NVS) Enzymatic Assay for human NIMA (Never In Mitosis Gene A)-Related Kinase 2 (NEK2) (AID 2283188). In outline:
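Compounds were first screened in duplicate at 25 uM, with actives followed up in concentration series. Recombinant NEK2 activity, cell-free, was read 1 h after dosing by fluorescence intensity after mobility-shift separation. Signal loss was scored against DMSO.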

For assay [6], the target named is human Phosphodiesterase 4A1 (PDE4A1), PDE4A (gene 5141) (UniProt P27815). Put plainly: NVS_ENZ_hPDE4A1: NovaScreen (NVS) Enzymatic Assay for human Phosphodiesterase 4A1 (PDE4A1) (AID 2283191). In outline: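 Fluorescent substrate turnover by recombinant PDE4A1 read after 1 h by mobility-shift separation. Primary duplicate screen at 25 uM; hits retested in concentration series with a 50 uM maximum, relative to DMSO.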
Chain of human Phosphodiesterase 4A1 (PDE4A1), PDE4A (gene 5141) (P27815 whole entry, looked up): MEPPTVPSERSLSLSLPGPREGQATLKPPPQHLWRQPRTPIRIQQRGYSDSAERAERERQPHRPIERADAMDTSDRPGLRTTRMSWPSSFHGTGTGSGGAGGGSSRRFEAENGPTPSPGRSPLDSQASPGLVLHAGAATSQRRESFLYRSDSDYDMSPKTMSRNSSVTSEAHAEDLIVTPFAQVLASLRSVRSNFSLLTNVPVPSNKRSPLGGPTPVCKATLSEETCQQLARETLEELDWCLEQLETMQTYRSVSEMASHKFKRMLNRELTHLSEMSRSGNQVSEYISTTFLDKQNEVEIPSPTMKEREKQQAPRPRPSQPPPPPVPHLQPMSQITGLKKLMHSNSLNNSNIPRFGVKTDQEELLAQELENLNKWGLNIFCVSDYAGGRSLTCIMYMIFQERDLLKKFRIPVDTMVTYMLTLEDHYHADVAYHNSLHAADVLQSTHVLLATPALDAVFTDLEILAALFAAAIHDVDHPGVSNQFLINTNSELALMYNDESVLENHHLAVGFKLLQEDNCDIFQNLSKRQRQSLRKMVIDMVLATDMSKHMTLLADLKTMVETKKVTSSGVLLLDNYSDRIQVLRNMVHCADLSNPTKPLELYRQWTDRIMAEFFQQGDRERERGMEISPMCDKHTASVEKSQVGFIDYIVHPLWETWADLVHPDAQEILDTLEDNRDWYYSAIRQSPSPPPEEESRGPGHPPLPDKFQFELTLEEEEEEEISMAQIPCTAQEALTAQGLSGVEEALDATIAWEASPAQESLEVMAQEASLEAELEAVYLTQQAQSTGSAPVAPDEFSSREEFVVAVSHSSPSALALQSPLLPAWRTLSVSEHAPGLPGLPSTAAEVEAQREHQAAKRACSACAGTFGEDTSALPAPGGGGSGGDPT

Assay [7] has as its target human Phosphodiesterase 10 (PDE10), PDE10A (gene 10846) (UniProt Q9Y233). Put plainly: NVS_ENZ_hPDE10: NovaScreen (NVS) Enzymatic Assay for human Phosphodiesterase 10 (PDE10) (AID 2283195). In outline:
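Readout is fluorescence intensity following electrophoretic mobility-shift separation, 1 h after dosing of isolated PDE10A protein. Hits meeting a preset threshold at 25 uM went to concentration series (max 50 uM), analysed relative to DMSO.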

Assay [8] concerns the target human Mitogen- and Stress-activated Protein Kinase-1 (Msk1), RPS6KA5 (gene 9252) (UniProt O75582). Kind of assay: NVS_ENZ_hMsk1: NovaScreen (NVS) Enzymatic Assay for human Mitogen- and Stress-activated Protein Kinase-1 (Msk1) (AID 2283187). In outline:
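Chemicals first run in duplicate at 25 uM, with actives followed up in singleton concentration series to 50 uM maximum. Enzyme activity came from substrate/product mobility-shift separation with fluorescence detection after 1 h incubation of the recombinant protein.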

Assay [9] deals with cAMP-dependent protein kinase catalytic subunit alpha (Homo sapiens) (UniProt P17612). Kind of assay: NVS_ENZ_hPKA: NovaScreen (NVS) Enzymatic Assay for human Protein Kinase A (PKA) (AID 2283192). The protocol:
NVS_ENZ_hPKA is a biochemical, single-readout assay that uses extracted gene-proteins in a cell-free assay. Measurements were taken 1 hour after chemical dosing in a 384-well plate.NVS_ENZ_hPKA is one of one assay component(s) measured or calculated from the NVS_ENZ_hPKA assay. It is designed to make measurements of enzyme activity, a form of enzyme reporter, as detected with fluorescence intensity signals by Fluorescence and electrophoretic mobility shift technology.Data from the assay component NVS_ENZ_hPKA was analyzed into 1 assay endpoint. This assay endpoint, NVS_ENZ_hPKA, was analyzed in the positive analysis fitting direction relative to DMSO as the negative control and baseline of activity. Using a type of enzyme reporter, loss-of-signal activity can be used to understand changes in the enzymatic activity as they relate to the gene PRKACA. Furthermore, this assay endpoint can be referred to as a primary readout, because this assay has produced multiple assay endpoints where this one serves a enzymatic activity function. To generalize the intended target to other relatable targets, this assay endpoint is annotated to the kinase intended target family, where the subfamily is serine/threonine kinase. […]

Assay [10] concerns the target human Matrix Metalloproteinase-2 (MMP2), MMP2 (gene 4313) (UniProt P08253). Put plainly: NVS_ENZ_hMMP2: NovaScreen (NVS) Enzymatic Assay for human Matrix Metalloproteinase-2 (MMP2) (AID 2283184). In outline:
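Compounds first screened in duplicate at a single 25 uM, with actives followed up in concentration series. Recombinant human MMP2 cleaves a fluorogenic substrate; fluorescence taken at 1 h, inhibition fitted relative to DMSO.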

Chain of human p21 Activated Kinase 4 (PAK4), PAK4 (gene 10298) (O96013 whole entry, looked up): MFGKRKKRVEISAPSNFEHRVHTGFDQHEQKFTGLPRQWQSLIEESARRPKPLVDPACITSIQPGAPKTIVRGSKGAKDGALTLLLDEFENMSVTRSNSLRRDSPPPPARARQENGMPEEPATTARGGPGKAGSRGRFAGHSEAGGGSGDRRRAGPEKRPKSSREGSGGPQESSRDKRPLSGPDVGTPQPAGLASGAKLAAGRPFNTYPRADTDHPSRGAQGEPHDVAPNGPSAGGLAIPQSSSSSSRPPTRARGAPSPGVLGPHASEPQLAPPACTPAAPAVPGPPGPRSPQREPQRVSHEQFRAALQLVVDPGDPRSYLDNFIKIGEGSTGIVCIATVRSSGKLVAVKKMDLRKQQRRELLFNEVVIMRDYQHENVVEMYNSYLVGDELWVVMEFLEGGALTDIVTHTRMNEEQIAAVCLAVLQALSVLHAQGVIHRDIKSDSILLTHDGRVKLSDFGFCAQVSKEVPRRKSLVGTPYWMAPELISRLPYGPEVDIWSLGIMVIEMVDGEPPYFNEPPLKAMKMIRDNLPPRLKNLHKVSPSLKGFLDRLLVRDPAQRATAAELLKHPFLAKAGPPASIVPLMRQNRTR
Chain of human Phosphodiesterase 10 (PDE10), PDE10A (gene 10846) (Q9Y233 whole entry, looked up): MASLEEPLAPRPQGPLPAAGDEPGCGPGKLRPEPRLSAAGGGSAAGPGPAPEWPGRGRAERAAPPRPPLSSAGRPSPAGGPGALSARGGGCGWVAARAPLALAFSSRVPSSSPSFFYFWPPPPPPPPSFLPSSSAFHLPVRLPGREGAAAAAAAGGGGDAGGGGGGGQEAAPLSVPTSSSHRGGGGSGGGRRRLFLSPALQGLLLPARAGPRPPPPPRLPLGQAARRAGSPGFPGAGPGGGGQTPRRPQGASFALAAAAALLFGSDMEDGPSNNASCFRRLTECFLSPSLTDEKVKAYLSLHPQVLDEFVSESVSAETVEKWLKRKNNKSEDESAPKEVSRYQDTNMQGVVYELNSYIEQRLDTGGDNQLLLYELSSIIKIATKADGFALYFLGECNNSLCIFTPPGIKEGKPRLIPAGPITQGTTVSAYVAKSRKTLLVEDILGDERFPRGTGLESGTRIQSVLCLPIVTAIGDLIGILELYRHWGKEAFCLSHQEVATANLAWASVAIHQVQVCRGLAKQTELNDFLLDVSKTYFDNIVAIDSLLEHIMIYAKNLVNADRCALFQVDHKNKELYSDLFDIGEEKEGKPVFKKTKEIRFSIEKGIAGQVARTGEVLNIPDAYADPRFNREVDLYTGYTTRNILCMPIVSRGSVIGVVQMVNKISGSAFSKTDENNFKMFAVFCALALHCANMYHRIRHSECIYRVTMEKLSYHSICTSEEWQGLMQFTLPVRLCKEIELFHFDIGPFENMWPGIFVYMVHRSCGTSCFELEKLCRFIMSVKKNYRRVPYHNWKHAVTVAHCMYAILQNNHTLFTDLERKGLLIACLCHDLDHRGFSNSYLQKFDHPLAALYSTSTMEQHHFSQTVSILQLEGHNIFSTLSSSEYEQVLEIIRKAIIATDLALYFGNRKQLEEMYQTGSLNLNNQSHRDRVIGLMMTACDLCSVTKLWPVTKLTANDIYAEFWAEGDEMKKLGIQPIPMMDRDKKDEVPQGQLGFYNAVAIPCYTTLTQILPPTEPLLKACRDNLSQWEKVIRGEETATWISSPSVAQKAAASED
Chain of human Mitogen- and Stress-activated Protein Kinase-1 (Msk1), RPS6KA5 (gene 9252) (O75582 whole entry, looked up): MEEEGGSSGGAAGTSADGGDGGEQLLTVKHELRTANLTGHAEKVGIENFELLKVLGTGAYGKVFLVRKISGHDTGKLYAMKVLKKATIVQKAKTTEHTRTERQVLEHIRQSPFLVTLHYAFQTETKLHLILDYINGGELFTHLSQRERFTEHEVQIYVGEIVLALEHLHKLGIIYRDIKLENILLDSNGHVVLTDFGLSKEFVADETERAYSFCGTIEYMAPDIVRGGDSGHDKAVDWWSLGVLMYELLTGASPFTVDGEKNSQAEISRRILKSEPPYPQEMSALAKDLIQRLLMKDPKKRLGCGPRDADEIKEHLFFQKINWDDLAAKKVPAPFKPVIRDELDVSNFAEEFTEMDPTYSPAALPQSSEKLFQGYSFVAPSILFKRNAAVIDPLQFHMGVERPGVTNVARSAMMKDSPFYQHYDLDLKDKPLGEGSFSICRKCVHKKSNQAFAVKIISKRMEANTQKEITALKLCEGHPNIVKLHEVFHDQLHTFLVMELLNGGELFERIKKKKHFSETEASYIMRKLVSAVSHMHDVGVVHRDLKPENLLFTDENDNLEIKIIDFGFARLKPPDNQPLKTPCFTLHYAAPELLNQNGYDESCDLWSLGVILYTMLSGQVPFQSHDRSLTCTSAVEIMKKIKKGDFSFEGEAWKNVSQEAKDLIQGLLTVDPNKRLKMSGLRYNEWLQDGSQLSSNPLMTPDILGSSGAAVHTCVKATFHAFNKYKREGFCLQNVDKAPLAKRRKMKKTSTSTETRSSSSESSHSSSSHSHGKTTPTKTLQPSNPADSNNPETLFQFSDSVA
Chain of human Matrix Metalloproteinase-3 (MMP3), MMP3 (gene 4314) (P08254 whole entry, looked up): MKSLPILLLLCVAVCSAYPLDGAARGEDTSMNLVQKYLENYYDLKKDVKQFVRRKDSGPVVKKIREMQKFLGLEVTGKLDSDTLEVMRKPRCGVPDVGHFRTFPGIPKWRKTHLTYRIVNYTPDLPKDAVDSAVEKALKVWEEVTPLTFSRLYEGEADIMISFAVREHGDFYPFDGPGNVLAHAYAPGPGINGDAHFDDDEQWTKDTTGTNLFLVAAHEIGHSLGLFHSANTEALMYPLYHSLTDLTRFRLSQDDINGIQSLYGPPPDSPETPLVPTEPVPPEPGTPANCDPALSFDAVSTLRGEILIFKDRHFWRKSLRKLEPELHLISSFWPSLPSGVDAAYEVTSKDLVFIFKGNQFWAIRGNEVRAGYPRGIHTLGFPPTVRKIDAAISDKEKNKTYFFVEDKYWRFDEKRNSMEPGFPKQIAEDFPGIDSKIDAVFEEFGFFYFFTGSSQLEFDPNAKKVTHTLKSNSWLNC
Chain of human NIMA (Never In Mitosis Gene A)-Related Kinase 2 (NEK2), NEK2 (gene 4751) (P51955 whole entry, looked up): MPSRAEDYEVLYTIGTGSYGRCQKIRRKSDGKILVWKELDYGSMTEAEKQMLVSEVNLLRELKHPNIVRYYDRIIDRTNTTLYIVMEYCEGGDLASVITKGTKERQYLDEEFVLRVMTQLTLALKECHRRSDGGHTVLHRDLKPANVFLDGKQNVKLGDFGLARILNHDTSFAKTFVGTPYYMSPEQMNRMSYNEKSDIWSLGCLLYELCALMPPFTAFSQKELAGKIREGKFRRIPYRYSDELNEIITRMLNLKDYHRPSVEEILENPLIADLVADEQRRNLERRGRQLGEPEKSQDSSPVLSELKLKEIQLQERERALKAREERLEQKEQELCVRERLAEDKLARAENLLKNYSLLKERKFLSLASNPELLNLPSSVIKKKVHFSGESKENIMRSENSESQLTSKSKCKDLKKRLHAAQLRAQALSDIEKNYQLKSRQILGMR

Turning to `CO/C=C(/C(=O)OC)c1ccccc1COc1cccc(C(F)(F)F)n1`, the call in assay [1] and in [2] was inactive.

Consider `Sc1ccccc1`, for which the AC50 in assay [2] was 4.12 µM (active).

As for `Oc1c(Cl)c(Cl)c(Cl)c(Cl)c1Cl`, the call in assay [3] was inactive.

Consider `ClC1=C(Cl)[C@]2(Cl)[C@@H]3[C@H]4C[C@H]([C@@H]5O[C@H]45)[C@@H]3[C@@]1(Cl)C2(Cl)Cl`, for which the compound was classed as inactive in [4].

`c1cc2ccc3cccc4ccc(c1)c2c34`: in [5], the compound was classed as inactive.

Regarding `CCCN(CCC)N=O`, the compound was called inactive in assay [6] and in assay [3].

Consider `CCCCCCCCCc1ccc(O)cc1`, for which the result in assay [2] was inactive.

Take `ClC(Cl)=C(c1ccc(Cl)cc1)c1ccc(Cl)cc1`: the call in [3] was inactive.

Regarding `Cc1ccc(O)c(C)c1`, the AC50 in assay [3] was 37.4 µM (active).

In the case of `O=S(=O)(O)C(F)(F)C(F)(F)C(F)(F)C(F)(F)C(F)(F)C(F)(F)F`, the outcome in [6], in assay [3] and in assay [7] was inactive.

On to `N#Cc1ccc(N(CC(N)=O)CC(F)(F)F)cc1C(F)(F)F`, for which the call in assay [3] was inactive.

Take `O=C(O)C(F)(F)C(F)(F)C(F)(F)C(F)(F)C(F)(F)F`: the call in [7] was inactive.

With `CCSC(=O)N(CC)C1CCCCC1`, in [8], the outcome was inactive.

For the compound `O=C(O)C(F)(F)C(F)(F)C(F)(F)C(F)(F)C(F)(F)C(F)(F)C(F)(F)C(F)(F)F`, the result in assay [8], in assay [9] and in assay [3] was inactive. For the same compound, in assay [5], the AC50 is 40.7 µM (active).

As for `O=NN(c1ccccc1)c1ccccc1`, the outcome in assay [10] was inactive.

`CC1=C2C[C@H]3[C@@H](CC=C4C[C@@H](O)CC[C@@]43C)[C@@H]2CC[C@]12O[C@@H]1C[C@H](C)CN[C@H]1[C@H]2C`: the AC50 in assay [8] is 19 µM (active). The call in assay [4], in assay [6], in assay [9] and in assay [7] was inactive.

Consider `CCNc1nc(NC(C)C)nc(SC)n1`, for which the AC50 in assay [6] is 2.15 µM (active); in assay [3], 17.4 µM (active).

Regarding `C[C@]12CCC(=O)C=C1CC[C@@H]1[C@@H]2CC[C@]2(C)C(=O)CC[C@@H]12`, in assay [3], the AC50 is 12.3 µM (active).

For `Cc1cc2c3c(c1)C(c1ccccc1)=N[C@@H](NC(=O)c1ccncc1)C(=O)N3CC2`, the AC50 in assay [6] is 1.36 µM (active); in assay [3], 3.87 µM (active); in assay [7], 5.66 µM (active).

In the case of `CN(C)CCO`, in assay [4], the compound was called inactive.

For the compound `CC(C)C(=O)OCC(C)(C)C(OC(=O)C(C)C)C(C)C` (stereo not given), the compound was classed as inactive in assay [10], in assay [2], in assay [3] and in assay [7].

`O=C(O)C(F)(F)C(F)(F)C(F)(F)C(F)(F)C(F)(F)C(F)(F)C(F)(F)C(F)(F)C(F)(F)F`: the AC50 in assay [1] was 12.5 µM (active).

Consider `CCC(C)(c1ccc(O)cc1)c1ccc(O)cc1`, for which, in [3], the compound was classed as inactive.

Values taken from PubChem BioAssay (EPA / NIEHS).
